Test [1] concerns the target Myc proto-oncogene protein (Homo sapiens) (UniProt P01106). The test is described as follows: ATG_Myc_CIS: Attagene CIS-FACTORIAL HepG2 Assay for human Myelocytomatosis (Myc) Proto-Oncogene Transcription Factor (AID 2282990). The conditions noted are these: HepG2, Attagene cis-reporter transcription factor activity; actives raise or lower the signal. In outline:
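HepG2, transient MRTU transfection (cis promoters, endogenous TFs); 24 h dosing; TriZol RNA → oligo(dT) RT → PCR → 6-FAM primer extension → HpaI cut → CE. Bidirectional fit vs DMSO.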

Test [2] is described as follows: ATG_NF_kB_CIS: Attagene CIS-FACTORIAL HepG2 Assay for human Nuclear Factor Kappa B (NF-kB) (AID 2282991). The conditions noted are these: HepG2 Attagene cis-factorial NF-kB reporter mRNA; actives raise or lower the signal. The method, boiled down: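 HepG2 cells transfected with cis-promoter-driven reporter units, so endogenous transcription factor activity is measured. Reporter mRNA quantified 24 h after dosing by RT-PCR and capillary electrophoresis, with bidirectional fitting against DMSO.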

Test [3] is described as follows: ATG_NRF2_ARE_CIS: Attagene CIS-FACTORIAL HepG2 Assay for human Nuclear Factor Erythroid 2 Related Factor 2 (NFR2) response to Antioxidant Response Elements (ARE) (AID 2282992).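 As to AC50: reporter mRNA level measured by RT-PCR and capillary electrophoresis fluorescence.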 As to conditions: HepG2 Attagene ARE/NRF2 reporter, transcription factor activity; actives raise or lower the signal. The method, boiled down:
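Fluorescence intensity of reporter-specific cDNA fragments, separated by capillary electrophoresis, reflects mRNA induction in transfected HepG2 cells at 24 h. Activity is fitted bidirectionally, DMSO serving as baseline.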

A short description of test [4]: ATG_Oct_MLP_CIS: Attagene CIS-FACTORIAL HepG2 Assay for human Octamer-Binding Transcription Factor (Oct) (AID 2282993). The conditions noted are these: HepG2 Attagene cis-factorial Oct reporter, mRNA; actives raise or lower the signal. The method, boiled down:
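Multiplexed cis-reporter assay in human liver HepG2 cells, 24 h incubation. Reporter RNA amplified and labelled, then resolved by capillary electrophoresis; DMSO serves as negative control and baseline.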

For test [5], the target named is Cellular tumor antigen p53 (Homo sapiens) (UniProt P04637). The test is described as follows: ATG_p53_CIS: Attagene CIS-FACTORIAL HepG2 Assay for human p53 Transcription Factor (AID 2282994). As to conditions: HepG2 p53 cis-element reporter, Attagene mRNA; actives raise or lower the signal. The method, boiled down:
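Transiently transfected HepG2 (multiple cis reporter transcription units); exposure 24 h; reporter RNA via RT-PCR, 6-FAM extension, 2 h HpaI digest at 37 C, CE detection; DMSO baseline.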

Test [6] is described as follows: BSK_3C_TissueFactor: BioMAP Diversity Plus: 3C Assay for Tissue Factor Biomarker Activity (AID 2282997). The conditions noted are these: BioMAP 3C HUVEC, tissue factor biomarker readout; actives raise or lower the signal. The method, boiled down: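 Tissue Factor measured by ELISA, 24 h after treatment of primary HUVEC in the BioMAP 3C setting.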
Test [7] is described as follows: BSK_3C_uPAR: BioMAP Diversity Plus: 3C Assay for Urokinase-type plasminogen activator receptor (uPAR) Biomarker Activity (AID 2282998). The conditions noted are these: BioMAP 3C HUVEC, uPAR biomarker ELISA; actives raise or lower the signal. In outline:
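Dose primary human umbilical vein endothelial cells, incubate 24 h, measure cell-surface uPAR by ELISA, then fit the signal in both directions against the DMSO negative control.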

Test [8] is described as follows: BSK_3C_VCAM1: BioMAP Diversity Plus: 3C Assay for Vascular cell adhesion molecule 1 (VCAM1) Biomarker Activity (AID 2282999). The conditions noted are these: BioMAP 3C HUVEC, VCAM1 ELISA, cytokine-stimulated; actives raise or lower the signal. In outline:
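Activity fitted in both directions relative to DMSO, with ELISA measurement of the surface marker on primary HUVEC (3C) at 24 h post-treatment; parallel SRB staining (0.1% SRB, TCA-fixed, 560 nm) flagged overt cytotoxicity.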
(In general: ELISA stands for enzyme-linked immunosorbent assay.)

A short description of test [9]: BSK_4H_Eotaxin3: BioMAP Diversity Plus: 4H Assay for Eotaxin 3 Biomarker Activity (AID 2283000).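 As to outcome: CCL26 protein level quantified by ELISA in parallel with SRB cytotoxicity check.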 As to conditions: primary human endothelial cells (HUVEC); actives raise or lower the signal. The method, boiled down: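 Eotaxin-3 (CCL26) levels were measured by ELISA in HUVEC primary cultures 24 h post-dosing. Gain or loss of signal was fitted in both directions, with DMSO serving as baseline and negative control.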

The target in test [10] is human Peroxisome Proliferator-activated Receptor delta (PPARd), PPARD (gene 5467) (UniProt Q03181). Kind of test: ATG_PPARd_TRANS: Attagene TRANS-FACTORIAL HepG2 Assay for human Peroxisome Proliferator-activated Receptor delta (PPARd) (AID 2283002; active = hit-call score of the fitted dose curve at least 0.9, where 1 is the maximum). The method, boiled down:
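Transient HepG2 transfection (multiple GAL4-UAS RTUs, chimeric receptor-Gal4); 24 h dosing; total RNA → oligo(dT) RT → PCR → 6-FAM primer extension → HpaI cut → CE. Positive direction vs DMSO.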

Read-out in test [11]: Intercellular Adhesion Molecule 1 (ICAM1), ICAM1 (gene 3383)
The test is described as follows: BSK_3C_ICAM1: BioMAP Diversity Plus: 3C Assay for Intercellular Adhesion Molecule 1 (ICAM1) Biomarker Activity (AID 2283003). As to conditions: primary human endothelial cells (HUVEC); actives raise or lower the signal. The method, boiled down: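 Using DMSO as baseline, bidirectional curve fitting was applied to ICAM-1 ELISA signals from HUVEC in the 3C system, measured 24 h after compound addition.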

In test [12] the target is Retinoic acid receptor alpha (Homo sapiens) (UniProt P10276). The test is described as follows: ATG_RARa_TRANS: Attagene TRANS-FACTORIAL HepG2 Assay for human Retinoic Acid Receptor alpha (RARa) (AID 2283005; active = hit-call score of the fitted dose curve at least 0.9, where 1 is the maximum). In outline:
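Reporter transcripts, measured by RT-PCR with fluorescent labeling and capillary electrophoresis after 24 h dosing, reflect activity of an exogenous human RARa–GAL4 fusion in transiently transfected HepG2. Fitted for increase relative to DMSO.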

A short description of test [13]: BSK_3C_Proliferation: Cell Proliferation Assessment in the BioMAP Diversity Plus: 3C Assay (AID 2283006).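 As to AC50: potency may reflect either rise or fall in cell number versus DMSO.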 As to conditions: primary human endothelial cells (HUVEC). In outline: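 Measured here: sulforhodamine B (0.1%) staining of TCA-fixed sub-confluent umbilical vein endothelial cultures 48 h post-dosing, absorbance 560 nm. DMSO served as negative control and baseline; both signal gain and loss were modelled.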

The target in test [14] is Peroxisome proliferator-activated receptor gamma (Homo sapiens) (UniProt P37231). The test is described as follows: ATG_PPARg_TRANS: Attagene TRANS-FACTORIAL HepG2 Assay for human Peroxisome Proliferator-activated Receptor-gamma (PPARg) (AID 2283007; active = hit-call score of the fitted dose curve at least 0.9, where 1 is the maximum). In outline: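 HepG2 cells are transiently transfected with GAL4-UAS reporter units driven by chimeric NR-Gal4 fusions and dosed for 24 h. Reporter mRNA is quantified by RT-PCR, 6-FAM labelling, HpaI digestion and capillary electrophoresis. Induction is scored against DMSO.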
Chain of Peroxisome proliferator-activated receptor gamma (Homo sapiens) (P37231 whole entry, looked up, the tested form may be a part): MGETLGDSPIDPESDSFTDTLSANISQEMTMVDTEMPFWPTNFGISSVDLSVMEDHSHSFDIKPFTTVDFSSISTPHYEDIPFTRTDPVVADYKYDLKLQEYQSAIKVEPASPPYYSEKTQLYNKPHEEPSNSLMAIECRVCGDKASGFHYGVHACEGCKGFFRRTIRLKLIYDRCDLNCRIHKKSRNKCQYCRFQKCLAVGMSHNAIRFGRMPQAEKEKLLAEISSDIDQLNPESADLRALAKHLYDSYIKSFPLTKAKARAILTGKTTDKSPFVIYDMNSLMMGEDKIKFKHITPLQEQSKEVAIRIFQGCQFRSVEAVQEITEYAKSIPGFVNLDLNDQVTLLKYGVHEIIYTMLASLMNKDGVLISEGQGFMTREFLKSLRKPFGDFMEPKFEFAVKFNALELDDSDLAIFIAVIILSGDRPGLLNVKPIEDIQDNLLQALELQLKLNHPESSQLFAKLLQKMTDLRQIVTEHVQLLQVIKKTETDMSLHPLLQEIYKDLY

Test [15] concerns the target Nuclear receptor subfamily 1 group I member 2 (Homo sapiens) (UniProt O75469). Kind of test: ATG_PXR_TRANS: Attagene TRANS-FACTORIAL HepG2 Assay for human Pregnane X Receptor (PXR) (AID 2283008; active = hit-call score of the fitted dose curve at least 0.9, where 1 is the maximum). In outline: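 Transient HepG2 transfectants carrying multiplexed reporter transcription units; PXR activity read through a Gal4 chimera. 24 h exposure. RT-PCR/CE fluorescence; upward curve fit referenced to DMSO.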

Test [16] addresses human Retinoic Acid Receptor gamma (RARg), RARG (gene 5916) (UniProt P13631). The test is described as follows: ATG_RARg_TRANS: Attagene TRANS-FACTORIAL HepG2 Assay for human Retinoic Acid Receptor gamma (RARg) (AID 2283009; active = hit-call score of the fitted dose curve at least 0.9, where 1 is the maximum). The method, boiled down:
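Gain-of-signal relative to DMSO is reported from fluorescent capillary electrophoresis of RT-PCR reporter products. These came from HepG2 cells expressing transfected RARg-GAL4 chimeras with UAS reporters, harvested 24 h after dosing.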

Test [17] concerns the target human RAR-related Orphan Receptor beta (RORb), RORB (gene 6096) (UniProt Q92753). Kind of test: ATG_RORb_TRANS: Attagene TRANS-FACTORIAL HepG2 Assay for human RAR-related Orphan Receptor beta (RORb) (AID 2283010; active = hit-call score of the fitted dose curve at least 0.9, where 1 is the maximum). The method, boiled down: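 Multiplexed transcription-factor reporter assay: HepG2 cells transiently carrying NR-Gal4/GAL4-UAS constructs, 24 h treatment, mRNA quantified by RT-PCR plus capillary electrophoresis fluorescence; activity scored as induction over DMSO.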

The target in test [18] is human Peroxisome Proliferator-activated Receptor alpha (PPARa), PPARA (gene 5465) (UniProt Q07869). The test is described as follows: ATG_PPARa_TRANS: Attagene TRANS-FACTORIAL HepG2 Assay for human Peroxisome Proliferator-activated Receptor alpha (PPARa) (AID 2283001; active = hit-call score of the fitted dose curve at least 0.9, where 1 is the maximum). The method, boiled down: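 Transfected HepG2 cells treated with test chemical for 24 h. RNA isolated, reverse-transcribed with oligo(dT), PCR-amplified, FAM-labelled and HpaI-digested. Fragments sized by capillary electrophoresis; gain-of-signal fit relative to DMSO.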
Chain of human Peroxisome Proliferator-activated Receptor alpha (PPARa), PPARA (gene 5465) (Q07869 whole entry, looked up, the tested form may be a part): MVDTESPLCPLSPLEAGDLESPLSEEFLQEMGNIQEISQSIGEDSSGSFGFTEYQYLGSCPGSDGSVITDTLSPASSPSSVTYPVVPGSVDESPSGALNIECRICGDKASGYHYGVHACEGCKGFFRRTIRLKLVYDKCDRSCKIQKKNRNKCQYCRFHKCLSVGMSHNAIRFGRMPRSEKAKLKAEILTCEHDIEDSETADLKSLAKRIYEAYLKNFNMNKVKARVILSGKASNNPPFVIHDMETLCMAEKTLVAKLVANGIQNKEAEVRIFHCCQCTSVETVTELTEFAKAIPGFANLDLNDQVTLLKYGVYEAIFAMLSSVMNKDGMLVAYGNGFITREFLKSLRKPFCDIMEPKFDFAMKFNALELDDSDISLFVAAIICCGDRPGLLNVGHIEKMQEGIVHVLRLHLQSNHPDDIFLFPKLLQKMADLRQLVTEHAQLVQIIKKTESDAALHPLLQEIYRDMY

Test [19] deals with human Retinoic Acid Receptor beta (RARb), RARB (gene 5915) (UniProt P10826). The test is described as follows: ATG_RARb_TRANS: Attagene TRANS-FACTORIAL HepG2 Assay for human Retinoic Acid Receptor beta (AID 2283004; active = hit-call score of the fitted dose curve at least 0.9, where 1 is the maximum). In outline: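 HepG2 cells were transiently transfected with GAL4-UAS reporter units that report activity of exogenous chimeric NR-Gal4 proteins, then exposed to compound for 24 h. Reporter mRNA was quantified by RT-PCR with capillary electrophoresis fluorescence, as gain of signal over DMSO.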
Chain of human Retinoic Acid Receptor beta (RARb), RARB (gene 5915) (P10826 whole entry, looked up, the tested form may be a part): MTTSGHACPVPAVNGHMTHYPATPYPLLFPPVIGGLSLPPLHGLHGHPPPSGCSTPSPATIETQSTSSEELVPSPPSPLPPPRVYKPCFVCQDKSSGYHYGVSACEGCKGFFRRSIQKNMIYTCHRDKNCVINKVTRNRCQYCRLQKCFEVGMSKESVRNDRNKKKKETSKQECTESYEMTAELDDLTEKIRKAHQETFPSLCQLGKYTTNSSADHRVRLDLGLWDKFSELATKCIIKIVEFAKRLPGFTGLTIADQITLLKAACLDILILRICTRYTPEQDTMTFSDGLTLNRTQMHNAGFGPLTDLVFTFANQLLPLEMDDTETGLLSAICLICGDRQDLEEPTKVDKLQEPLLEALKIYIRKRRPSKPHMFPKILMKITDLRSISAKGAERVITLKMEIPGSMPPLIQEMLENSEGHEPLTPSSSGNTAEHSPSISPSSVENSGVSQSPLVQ

For test [20], the target named is human RAR-related Orphan Receptor gamma (RORg), RORC (gene 6097) (UniProt P51449). The test is described as follows: ATG_RORg_TRANS: Attagene TRANS-FACTORIAL HepG2 Assay for human RAR-related Orphan Receptor gamma (RORg) (AID 2283011; active = hit-call score of the fitted dose curve at least 0.9, where 1 is the maximum). In outline: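 HepG2 cells transiently transfected with GAL4-UAS reporter units and chimeric RORg-Gal4 construct; after 24 h chemical exposure, reporter mRNA measured by RT-PCR with fluorescent capillary electrophoresis, gain of signal fitted against DMSO.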

Inconclusive results are not listed. Calls of active or inactive are those of the source. The calls were made as follows, unless noted: active = hit-call score of the fitted dose curve at least 0.9, where 1 is the maximum; inactive = score below 0.9.

Chain of Myc proto-oncogene protein (Homo sapiens) (P01106 whole entry, looked up): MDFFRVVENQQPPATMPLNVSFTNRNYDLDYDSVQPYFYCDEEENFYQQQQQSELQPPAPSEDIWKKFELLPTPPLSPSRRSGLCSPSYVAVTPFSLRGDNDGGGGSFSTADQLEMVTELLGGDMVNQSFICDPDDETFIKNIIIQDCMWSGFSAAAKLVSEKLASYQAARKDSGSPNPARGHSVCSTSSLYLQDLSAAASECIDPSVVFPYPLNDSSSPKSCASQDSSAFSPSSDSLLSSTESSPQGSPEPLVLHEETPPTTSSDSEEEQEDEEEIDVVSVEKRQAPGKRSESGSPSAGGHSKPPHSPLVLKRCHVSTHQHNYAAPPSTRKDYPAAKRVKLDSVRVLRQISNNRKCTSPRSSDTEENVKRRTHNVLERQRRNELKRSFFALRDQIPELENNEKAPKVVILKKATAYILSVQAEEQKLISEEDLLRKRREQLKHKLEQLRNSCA
Chain of Cellular tumor antigen p53 (Homo sapiens) (P04637 whole entry, looked up): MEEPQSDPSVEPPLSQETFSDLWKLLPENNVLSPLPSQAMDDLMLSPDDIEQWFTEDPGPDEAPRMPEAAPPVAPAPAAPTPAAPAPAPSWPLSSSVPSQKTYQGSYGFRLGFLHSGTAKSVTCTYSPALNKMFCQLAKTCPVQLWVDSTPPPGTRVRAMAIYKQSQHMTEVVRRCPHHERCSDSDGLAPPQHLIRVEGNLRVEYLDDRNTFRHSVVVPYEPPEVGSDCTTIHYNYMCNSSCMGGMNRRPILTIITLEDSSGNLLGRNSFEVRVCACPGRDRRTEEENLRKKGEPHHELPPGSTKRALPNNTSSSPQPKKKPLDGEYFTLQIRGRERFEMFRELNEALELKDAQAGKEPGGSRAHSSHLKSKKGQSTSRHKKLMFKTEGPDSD
Chain of Retinoic acid receptor alpha (Homo sapiens) (P10276 whole entry, looked up, the tested form may be a part): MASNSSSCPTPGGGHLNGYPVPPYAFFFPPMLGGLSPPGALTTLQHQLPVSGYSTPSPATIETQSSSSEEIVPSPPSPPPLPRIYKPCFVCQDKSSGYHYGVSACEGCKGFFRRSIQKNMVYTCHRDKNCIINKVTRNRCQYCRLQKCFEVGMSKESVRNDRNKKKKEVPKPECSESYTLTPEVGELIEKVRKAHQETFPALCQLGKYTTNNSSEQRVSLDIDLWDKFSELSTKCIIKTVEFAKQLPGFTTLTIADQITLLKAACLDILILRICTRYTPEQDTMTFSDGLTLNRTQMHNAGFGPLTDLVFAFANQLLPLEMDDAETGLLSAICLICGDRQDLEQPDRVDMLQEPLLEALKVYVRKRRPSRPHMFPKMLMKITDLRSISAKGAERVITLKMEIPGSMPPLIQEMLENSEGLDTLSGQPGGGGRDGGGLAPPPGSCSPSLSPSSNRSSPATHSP
Chain of human Retinoic Acid Receptor gamma (RARg), RARG (gene 5916) (P13631 whole entry, looked up, the tested form may be a part): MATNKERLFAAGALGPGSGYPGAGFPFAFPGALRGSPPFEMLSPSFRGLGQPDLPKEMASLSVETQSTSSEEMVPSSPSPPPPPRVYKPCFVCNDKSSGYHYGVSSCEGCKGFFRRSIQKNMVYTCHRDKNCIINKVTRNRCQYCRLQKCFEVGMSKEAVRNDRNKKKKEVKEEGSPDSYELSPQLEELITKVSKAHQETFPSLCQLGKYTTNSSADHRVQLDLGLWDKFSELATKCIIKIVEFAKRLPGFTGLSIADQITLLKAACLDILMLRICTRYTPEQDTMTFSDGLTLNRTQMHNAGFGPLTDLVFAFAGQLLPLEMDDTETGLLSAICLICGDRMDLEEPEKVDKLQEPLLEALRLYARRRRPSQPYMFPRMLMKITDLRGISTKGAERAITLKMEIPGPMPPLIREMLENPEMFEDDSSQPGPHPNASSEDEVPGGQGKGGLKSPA
Chain of human Peroxisome Proliferator-activated Receptor delta (PPARd), PPARD (gene 5467) (Q03181 whole entry, looked up, the tested form may be a part): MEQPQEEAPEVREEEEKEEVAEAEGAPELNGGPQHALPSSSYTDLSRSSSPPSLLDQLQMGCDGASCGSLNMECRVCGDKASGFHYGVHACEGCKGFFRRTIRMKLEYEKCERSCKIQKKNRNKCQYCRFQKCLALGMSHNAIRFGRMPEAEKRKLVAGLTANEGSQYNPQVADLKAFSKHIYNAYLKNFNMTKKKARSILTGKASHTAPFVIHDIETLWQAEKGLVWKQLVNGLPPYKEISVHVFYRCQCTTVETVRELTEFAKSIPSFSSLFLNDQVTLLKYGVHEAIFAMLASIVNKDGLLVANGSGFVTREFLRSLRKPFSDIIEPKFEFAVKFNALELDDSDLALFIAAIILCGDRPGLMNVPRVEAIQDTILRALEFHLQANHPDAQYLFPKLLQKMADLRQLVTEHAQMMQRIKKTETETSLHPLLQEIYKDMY
Chain of Nuclear receptor subfamily 1 group I member 2 (Homo sapiens) (O75469 whole entry, looked up, the tested form may be a part): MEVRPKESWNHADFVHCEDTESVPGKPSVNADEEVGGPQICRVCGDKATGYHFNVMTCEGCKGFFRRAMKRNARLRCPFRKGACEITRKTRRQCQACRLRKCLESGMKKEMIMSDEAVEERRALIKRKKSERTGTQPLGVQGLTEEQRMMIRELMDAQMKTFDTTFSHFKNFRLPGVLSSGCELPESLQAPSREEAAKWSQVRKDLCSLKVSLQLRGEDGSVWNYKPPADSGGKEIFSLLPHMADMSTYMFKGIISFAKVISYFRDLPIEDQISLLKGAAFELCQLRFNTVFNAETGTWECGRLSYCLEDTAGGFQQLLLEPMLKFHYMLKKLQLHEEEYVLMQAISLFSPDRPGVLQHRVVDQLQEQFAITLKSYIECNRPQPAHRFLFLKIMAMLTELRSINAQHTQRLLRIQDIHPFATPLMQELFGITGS
Chain of human RAR-related Orphan Receptor beta (RORb), RORB (gene 6096) (Q92753 whole entry, looked up, the tested form may be a part): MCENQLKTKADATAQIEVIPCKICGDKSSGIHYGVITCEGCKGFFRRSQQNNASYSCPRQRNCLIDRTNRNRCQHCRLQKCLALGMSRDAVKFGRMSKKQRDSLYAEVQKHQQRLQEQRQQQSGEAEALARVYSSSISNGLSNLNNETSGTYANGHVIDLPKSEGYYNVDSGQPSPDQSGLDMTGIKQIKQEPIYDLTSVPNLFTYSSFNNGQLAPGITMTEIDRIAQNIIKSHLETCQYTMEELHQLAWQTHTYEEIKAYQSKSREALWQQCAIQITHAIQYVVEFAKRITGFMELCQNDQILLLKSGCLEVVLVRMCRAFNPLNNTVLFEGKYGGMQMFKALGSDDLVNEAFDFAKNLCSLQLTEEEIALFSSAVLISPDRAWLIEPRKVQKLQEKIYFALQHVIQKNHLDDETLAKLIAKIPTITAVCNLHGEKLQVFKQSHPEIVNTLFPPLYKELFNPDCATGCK

What is called AC50 is the concentration giving half of the maximal activity seen. On to `O=C1OC2(c3ccccc31)c1ccc(O)c(Br)c1Oc1c2ccc(O)c1Br`, for which the outcome in test [1], in [2], in [3], in [4], in [5] and in test [10] was inactive. Further, the outcome in test [11], in test [12], in test [14], in [16] and in test [17] was inactive. Besides, the AC50 in test [6] is 31.9 µM (active); in test [7], 20 µM (active); in test [8], 20 µM (active); in [9], 28.9 µM (active); in [13], 9.61 µM (active); in test [15] it was 57 µM (active).
Turning to `C=C(C)CNCC`, the call in [1], in test [2], in test [3], in [4], in test [5] and in test [18] was inactive. The result in test [10] and in test [16] was inactive. The AC50 in [15] was 54.6 µM (active).
Take `C=C(C)C(=O)OCCOCCOCCOC(=O)C(=C)C`: the molecule was classed as inactive in test [1], in [2], in test [3], in test [4], in [5] and in [6]. The result in [7], in test [8], in test [9], in test [18], in test [11] and in test [13] was inactive. Moreover, the result in test [14] and in test [15] was inactive.
On to `Cc1cc(=O)oc2cc(N(C)C)ccc12`, for which the molecule was called inactive in [1], in test [2], in test [3], in test [5], in test [18] and in test [10]. Also, the outcome in test [14] and in [15] was inactive. Besides, in [4], the AC50 was 57.4 µM (active).
`ClC(c1ccccc1)(c1ccccc1)c1ccccc1`: the call in test [1], in test [2], in test [3], in [4], in test [5] and in test [10] was inactive. Further, the call in test [19] and in [16] was inactive.
Consider `CC(C)(C)C1=CC(=O)C(C(C)(C)C)=CC1=O`, for which the AC50 is 77.3 µM (active) in test [1], 50 µM (active) in test [2], 13.7 µM (active) in test [3] and 30.5 µM (active) in test [5]. Further, the molecule was classed as inactive in test [4] and in test [10].
Regarding `CCCCCCCC(=O)OCCCCCC`, the result in test [1], in test [2], in test [3], in test [4], in test [5] and in test [10] was inactive. Moreover, the molecule was called inactive in test [19], in [12], in test [14], in [15], in test [16] and in test [20].
As to `CCOC(=O)CCc1ccccc1`, the outcome in [1], in [2], in test [3], in test [4], in test [5] and in test [18] was inactive. Besides, the outcome in [14], in [15], in test [16] and in [20] was inactive.
`CC(C)Nc1nc(N)nc(Cl)n1`: the molecule was called inactive in test [1], in test [2], in test [3], in test [4], in [5] and in test [10]. Further, the call in test [14] and in test [15] was inactive.
Turning to `c1ccc2[nH]cnc2c1`, the molecule was called inactive in [1], in [2], in test [3], in test [4], in [5] and in test [18]. In addition, the result in test [12], in test [15], in [16] and in test [17] was inactive.
For `COC(C)(C)CCCC(C)CC=O` (configuration not stated), the molecule was classed as inactive in test [1], in test [2], in test [3], in [4], in [5] and in test [10]. In addition, the molecule was called inactive in test [12], in test [14] and in [15].

(Values after PubChem BioAssay (EPA / NIEHS).)
